Hits are enriched below; roughly 12% of the tested compounds scored in any of these assays.
PI5P4K alpha inh: qHTS for Inhibitors of phosphatidylinositol 5-phosphate 4-kinase (PI5P4K); Phosphatidylinositol 5-phosphate 4-kinase type-2 alpha (Homo sapiens), P48426; PI5P4Kalpha enzyme, ADP-Glo luminescence, 60 min; hits give low values; max response, %; actives 1.2% (n = 330,000); active = max response of -50% or lower; inconclusive = between -30% and -50%; inactive = -30% or higher; note: value at the top dose of about 77 µM; % is set by controls: 0 for no effect and ±100 for the full control effect
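ADP-Glo luminescence end-point read after a 60 min room-temperature kinase reaction of PI5P4Kalpha plus substrate, initiated with ATP at 5 microM final. Buffer: 0.038 M HEPES pH 7.4, EGTA, 0.1% CHAPS, 5% DMSO.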
BAZ2B inh: qHTS Assay for Inhibitors of BAZ2B; Bromodomain adjacent to zinc finger domain protein 2B (Homo sapiens), Q9UIF8; AID 504333, 2011; AlphaScreen BAZ2B-H3K14Ac peptide displacement; Potency, µM (top dose mostly 114 µM), inactives show top-dose activity change, negative = inhibition, hits mostly inhibitors; actives 4.4% (n = 360,000); note: potency is the fitted concentration of half-maximal effect; % is set by controls: 0 for no effect and ±100 for the full control effect; nearly all actives have a fitted effect of over 60% in size
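BAZ2B (50 nM) with biotin-H3(5-23)K14Ac peptide (50 nM) in PBS pH 7.4, 0.01% Tween-20, preformed 30 min, then compound 30 min at room temperature; top concentration 110uM. AlphaScreen streptavidin donor/nickel chelate acceptor beads (10 ug/mL final), 20 min dark, signal read.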
G9a inh: qHTS Assay for Inhibitors of Histone Lysine Methyltransferase G9a. actives 8.8% (n = 350,000). Histone-lysine N-methyltransferase EHMT2 (Homo sapiens), Q96KQ7. G9a H3K9 monomethylation, AlphaScreen, 2 h. Potency, µM (doses to about 102 µM), for the others: at the highest dose activity, negative = inhibition, actives largely listed as inhibitors; note: potency is the fitted concentration of half-maximal effect; % is set by controls: 0 for no effect and ±100 for the full control effect; nearly all actives have a fitted effect of over 75% in size
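G9a (20 nM) was preincubated 15 min with compound, then reacted 2 h at room temperature with 500 nM biotin-H3K9 peptide and 20 µM SAM. Monomethyl-H3K9 detected by AlphaScreen using anti-H3K9me1 antibody.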
HP1b chromo inh: HTS for Inhibitors of HP1-beta Chromodomain Interactions with Methylated Histone Tails; AID 540317, 2011; Chromobox protein homolog 1 (Homo sapiens), P83916; actives 0.56% (n = 390,000); Potency, µM (doses to about 114 µM), for the others: at the top dose activity change, negative = inhibition, most hits filed as inhibitors; AlphaScreen HP1-beta / biotin-H3K9me3 peptide binding; note: potency is the fitted concentration of half-maximal effect; nearly all actives have a fitted effect of over 70% in size
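Compound inhibition of the preformed complex between 50 nM HP1-beta and 50 nM biotinylated H3K9me3 peptide was read by AlphaScreen. Buffer was PBS pH 7.4 with 0.01% Tween-20. Incubations ran 30 min at room temperature, with 10 ug/mL donor/acceptor beads.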
JMJD2A Tudor inh: qHTS Assay for Inhibitors of JMJD2A-Tudor Domain | Lysine-specific demethylase 4A (Homo sapiens), O75164 | AlphaScreen JMJD2A-Tudor / H3K4me3 peptide binding | Potency, µM (titrated, usually from 114 µM), without a hit: at the highest dose activity change, negative = inhibition, usual class: inhibitors | actives 4.4% (n = 390,000) | AID 504339, 2011; note: potency is the fitted concentration of half-maximal effect; % is set by controls: 0 for no effect and ±100 for the full control effect; nearly all actives have a fitted effect of over 50% in size
PLK1 PBD inh: qHTS for Inhibitors of PLK1-PDB (polo-like kinase 1 - polo-box domain): Primary Screen. Plk1 PBD binding of FITC phosphopeptide, fluorescence polarization. Serine/threonine-protein kinase PLK1 (Homo sapiens), P53350. actives 2.8% (n = 360,000). AID 720504, 2013. Potency, µM, for the others: max response, negative = inhibition, actives largely listed as inhibitors; note: potency is the fitted concentration of half-maximal effect; series mostly up to about 57 µM; % is set by controls: 0 for no effect and ±100 for the full control effect; nearly all actives have a fitted effect of over 65% in size
Numbers without * were called inactive; ? = inconclusive; . = no result given; [ ] = remark or other dose. Unless noted, calls come from the whole dose curve; as a rule, active = well fitted curve in the direction sought with a large enough effect; inconclusive = small, poorly fitted or top-dose-only effect, or another doubt; inactive = no such curve, though single readings can be large; an effect the other way counts as inactive or inconclusive.

SMILES	PI5P4K alpha inh	BAZ2B inh	G9a inh	HP1b chromo inh	JMJD2A Tudor inh	PLK1 PBD inh
CC1=CC(C)(C)Nc2ccc(C)cc21	.	50.1µM*	44.7µM*	7.3%	?	-0.8%
CN(Cc1ccon1)C(=O)CC1C(=O)NCCN1Cc1cccc(Oc2ccccc2)c1 (stereo not drawn)	3.5	?	?	34.1%	-27.0%	-14.2%
CCn1c(=O)c2ccccc2n2c(SCC(N)=O)nnc12	1.9	-7.6%	6.8%	35.9%	-9.7%	4.3%
COCCN(C(=O)c1csnn1)C(C(=O)NC1CCCC1)c1ccccc1F (stereo not drawn)	1.9	5.6%	-1.8%	-11.9%	6.3%	5.7%
CC(C)(C)OC(=O)Cc1nnc(-c2cc3ccccc3[nH]2)s1	.	.	.	.	-14.4%	.
CC(=O)NC(Cc1c[nH]c2ccccc12)C(=O)N1CCN(S(=O)(=O)c2ccccc2)CC1 (stereo not drawn)	-4.6	7.2%	12.0%[12.7 µM]	41.6%	1.5%	5.9%
CCCCNC(=O)CC(C(=O)N1CCc2ccccc21)n1ccnc1 (stereo not drawn)	.	3.4%	14.2%[12.7 µM]	31.8%	-12.2%	-8.2%
COCCNC(=S)N/N=C(\C)CCc1ccc2c(c1)OCO2	0.3	-38.7%	50.1µM*	-3.6%	-30.5%	1.8%
CCCC(c1nnnn1CC1CCCO1)N1CCN(c2nc3ccccc3s2)CC1 (stereo not drawn)	6.8	-3.4%	-24.3%[59 µM]	19.1%	-3.5%	-4.5%
Cc1ccc(OCC(=O)N2CCC(N3CC(C)CC(C)C3)CC2)cc1 (stereo not drawn)	-0.7	-36.8%	25.1µM*	?	1.58µM*	-8.7%
C[C@H]1CN([C@@H](C)CO)S(=O)(=O)c2ccc(Br)cc2O[C@H]1CN(C)C(=O)c1cccc(F)c1	-5.5	.	.	.	.	-0.8%
CCCCN1C(=O)CN(C2CCCCCC2)C(=O)C1c1ccc(OC(C)C)c(OC)c1 (stereo not drawn)	.	-9.7%	6.6%[59 µM]	20.8%	-9.2%	.
COC(=O)c1ccc(C2c3c(oc4ccc(Cl)cc4c3=O)C(=O)N2CCN2CCOCC2)cc1 (stereo not drawn)	-0.6	-10.9%	20µM*	36.0%	-13.3%	-14.0%
CN(CC(=O)Nc1ccc(N2CCOCC2)cc1)C(=O)CCCOc1ccc(Cl)cc1Cl	1.8	?	20µM*	4.6%	-28.9%	1.8%
S=C(Nc1cccnc1)N1CCc2ccccc21	9.6	-2.6%	-7.1%[12.7 µM]	26.1%	-13.0%	0.3%
COc1ccc(-n2c(SCC(=O)NCc3ccc(Cl)cc3)nc3ccsc3c2=O)cc1	.	-9.6%	-28.9%[59 µM]	28.8%	-7.9%	.
O=C(C(=O)N1CCN(c2ccccc2F)CC1)c1cn(CC(=O)N2CCOCC2)c2ccccc12	-8.5	-19.7%	19.7%	2.5%	?	23.8µM*
O=[N+]([O-])c1cc(Cl)c(O)c2ncccc12	-3.0	20µM*	25.1µM*	?	22.4µM*	-25.2%
CN(C(=O)c1ccc(NC(=O)C2CCN(C(=O)OC(C)(C)C)CC2)cc1)C1CCC1	4.8	.	.	29.3%	4.3%	-3.1%
COC(=O)[C@@]1(Cc2ccc(F)cc2)[C@H]2c3cc(C(=O)N4CCCC4)n(CCc4c[nH]c5ccc(OC)cc45)c3C[C@H]2CN1C(=O)c1ccccc1	.	?	39.8µM*	.	.	.
O=C(NC(=S)N1CCc2ccccc21)C1CCC1	-10.6	-24.5%	?	16.8%	-2.5%	-2.8%
COc1cc(/C=C/C(=O)O)cc(S(=O)(=O)N2CCc3ccccc3C2)c1OC	-10.9	-35.5%	89.1µM*	32.2%	-4.9%	2.3%
Cc1ccc(OCCCCn2cnc3ccccc32)c(C)c1	8.7	25.1µM*	7.94µM*	?	1.58µM*	1.6%
Cc1onc(-c2ccccc2Cl)c1C(=O)Nc1sc2c(c1C#N)CCC2	?	-31.8%	10µM*	?	?	26.7µM*
COc1ccc2c(c1)C=C(C(=O)OCc1cccnc1)CO2	?	-27.7%	-33.0%	-1.1%	35.5µM*	26.7µM*
SMILES	PI5P4K alpha inh	BAZ2B inh	G9a inh	HP1b chromo inh	JMJD2A Tudor inh	PLK1 PBD inh
Cc1ccc(/C=C/C(=O)O)cc1S(=O)(=O)N(CCO)CCO	-59.0*	-28.3%	?	51.6%	7.9%	-8.1%
CCc1nnc(NC(=O)CSc2ccc(-c3ccc(C)cc3)nn2)s1	2.8	-28.4%	50.1µM*	19.6%	-33.8%	-15.0%
S=c1[nH]nc(-c2cc(-c3ccsc3)n[nH]2)n1-c1cccc2ccccc12	-25.8	?	8.91µM*	1.1%	?	-20.6%
COc1ccc(-c2c3c([nH]c(=S)c2C#N)CCC3)cc1	-70.0*	1.4%	?	-16.2%	44.7µM*	7.52µM*
COc1ccc(NC(=O)CN2CCc3ccccc3C2)cc1S(=O)(=O)N1CCOCC1	4.9	-4.7%	25.0%[59 µM]	6.6%	-18.5%	-14.9%
COc1ccc(NC(=O)c2c(NCc3ccc(C)o3)sc3c2CCC(C)C3)c(OC)c1 (stereo not drawn)	.	-38.3%	15.8µM*	-16.8%	28.2µM*	.
CCc1nn2c(=O)cc(NC3CNC3)nc2s1	.	.	.	.	-15.6%	.
NC(=O)CC(NC(=O)c1ccc(Br)cc1)c1ccc(NC2CCCCC2)c([N+](=O)[O-])c1 (stereo not drawn)	1.8	-6.5%	.	33.2%	-11.2%	8.3%
Cc1cc(NC(=O)Cn2nnc3sc4c(c3c2=O)CCC(C(C)(C)C)C4)no1 (stereo not drawn)	.	-21.0%	-2.2%	-13.7%	?	-5.7%
Cc1ccc(C)c(NC(=O)c2ccccn2)c1	.	18.5%	10.9%[12.7 µM]	13.0%	?	-4.5%
CC1(C)CC(=O)C(C(C2=C(O)CC(C)(C)CC2=O)c2cccnc2)C(=O)C1 (stereo not drawn)	8.6	27.5%	50.1µM*	61.3%	-17.2%	-29.3%
O=C(O)CSc1nc2ccccc2c(=O)[nH]1	.	-11.6%	?	15.2%	-16.8%	-3.5%
O=C(CSc1nnnn1C1CCCC1)Nc1cccc(NC(=O)c2ccco2)c1	.	-7.1%	6.6%[59 µM]	12.4%	-24.3%	-4.4%
CC(C)c1ccccc1NC(=O)COC(=O)c1c2c(nc3ccccc13)CCN(Cc1ccccc1)C2	-1.0	-10.2%	5.1%[59 µM]	8.8%	-28.4%	3.2%
COc1ccc(OC)c(C(C)NC(=O)Cn2c(=O)cc(C)c3c(C)nn(-c4ccc(C)cc4)c32)c1 (stereo not drawn)	.	-11.5%	-24.7%[59 µM]	24.5%	-24.2%	.
COC(=O)C1C(=O)NC(SC)=C(C#N)C1c1ccccc1 (stereo not drawn)	8.3	0.0%	?	31.8%	-6.0%	-14.2%
COC(=O)c1c(-c2cccs2)csc1NC(=O)c1cc(OC)cc(OC)c1	.	-35.1%	2.82µM*	0.5%	-5.0%	.
